# Measurements from the supplement of paper PMC12532568.
# Where a name gives a salt, the structure may show the parent alone.
# System: Danio rerio larvae Tg(actc1b:ZsGreen-LC3), 3 dpf
# Experiment: LC3 puncta relative area vs vehicle, without NH4Cl (log2 fold change); higher = more autophagosomes
# Conditions: 10 µM; treatment time 16 h; NH4Cl: none
# Protocol: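 Transgenic Tg(actc1b:ZsGreen-map1lc3) zebrafish larvae (2 dpf) were treated for 16 h with Tocris library compounds at 10 µM (n = 12 larvae per compound). Skeletal-muscle LC3 puncta area relative to body area was measured by high-content confocal imaging before and after 4 h of 100 mM NH4Cl (autophagic flux), normalised to vehicle (DMSO), and reported as log2 fold change.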
row,Compound,LC3 puncta (log2)
1,Cc1ccc2c(c1)c1c3n2CCNC3CCC1 (stereo not given) [Pirlindole mesylate],0.028
2,"O=C1CN(/N=C/c2ccc(-c3ccc([N+](=O)[O-])cc3)o2)C(=O)N1 [Dantrolene, sodium salt]",0.18
3,CC(C)CC(NC(=O)OCC1c2ccccc2-c2ccccc21)C(=O)O (stereo not given),0.0242
4,CC1=NN(c2ccccc2)C(=O)C1 [Edaravone],0.377
5,Cc1noc(NS(=O)(=O)c2ccc(N)cc2)c1C [Sulfisoxazole],0.239
6,CC(C)NC[C@@H](O)COc1cccc2ccccc12 [(R)-(+)-Propranolol hydrochloride],0.00434
7,c1ccc2oc(C3=NCCN3)cc2c1 [2-BFI hydrochloride],0.0586
8,CC(C)Oc1ccc2c(=O)c3cc(C(=O)O)ccc3oc2c1,0.473
9,CC(Cc1ccc(O)c(O)c1)(NN)C(=O)O [(S)-(-)-Carbidopa],0.0108
10,Fc1ccc(C(c2ccc(F)cc2)N2CCN(C/C=C/c3ccccc3)CC2)cc1 [Flunarizine dihydrochloride],0.219
11,CC(C)[N+]1(C)[C@@H]2CC[C@H]1C[C@@H](OC(=O)C(CO)c1ccccc1)C2 (stereo not given in full) [Ipratropium bromide],-0.65
12,CNC(=O)c1cc2c(cn1)[nH]c1ccccc12,0.13
13,O=S(=O)(c1cccc2c(Cl)cccc12)N1CCCNCC1 [ML 9 hydrochloride],0.232
14,CN1CCN(C2=Cc3ccccc3Oc3ccc(Cl)cc32)CC1,0.742
15,N[C@H](C(=O)O)c1ccc(C(=O)O)c(O)c1 [(S)-4-Carboxy-3-hydroxyphenylglycine],-0.331
16,CC(CCc1ccc(O)cc1)NCCc1ccc(O)c(O)c1 (stereo not given) [Dobutamine hydrochloride],-0.094
17,C=C1C(=O)O[C@H]2[C@H]1CC/C(C)=C/CC[C@@]1(C)O[C@@H]21 [Parthenolide],0.0168
18,CC(C)NC[C@H](O)COc1cccc2ccccc12 [(S)-(-)-Propranolol hydrochloride],0.355
19,CC(=O)NCC(=O)N[C@H](CCC(=O)O)C(=O)O [N-Acetylglycyl-D-glutamic acid],-0.0216
20,"c1ccc(CN2CCC3(CCc4ccccc43)CC2)cc1 [L-693,403 maleate]",-0.0234

row,Compound,LC3 puncta (log2)
1,O=C(OCCN1CCCCC1)c1c[nH]c2ccccc12,0.11
2,O=C1c2ccccc2CCC1CNCCc1ccc(O)cc1 (stereo not given) [HEAT hydrochloride],0.103
3,c1cc2c(cc1C1CCCCC1)c1c3n2CCNC3CCC1 (stereo not given) [Tetrindole mesylate],0.672
4,CN(C)CCCn1cc(C2=C(c3c[nH]c4ccccc34)C(=O)NC2=O)c2ccccc21,0.584
5,CC12CC3CC(C)(C1)CC(N)(C3)C2 [Memantine hydrochloride],0.145
6,CC(=O)N[C@@H](Cc1c[nH]c2ccccc12)C(=O)OCc1cc(C(F)(F)F)cc(C(F)(F)F)c1,0.214
7,CCCCCCN(CCCCCC)C(=O)Cc1c(-c2ccc(Cl)cc2)[nH]c2ccc(Cl)cc12,0.364
8,COc1ccc([C@@H]2Sc3ccccc3N(CCN(C)C)C(=O)[C@@H]2OC(C)=O)cc1 [Diltiazem hydrochloride],0.112
9,O=C(NCCCN1CCCCCC1)C(c1ccccc1)C1CCCCC1 (stereo not given),0.0552
10,O=C1CC2(CCCC2)CC(=O)N1CCNCC1COc2ccccc2O1 (stereo not given),0.301
11,COc1ccccc1N1CCN(CCCCN2C(=O)c3ccccc3C2=O)CC1 [NAN-190 hydrobromide],0.201
12,O=C1CC2(CCCC2)CC(=O)N1CCCCNCC1COc2ccccc2O1 (stereo not given),-0.00847
13,NC(=O)c1cccc(N)c1 [3-Aminobenzamide],0.336
14,CCOC(=O)C1=C[C@]2(CC)CCCN3CCc4c(n1c1ccccc41)[C@@H]32 [Vinpocetine],0.406
15,N[C@@H](CSS(=O)(=O)O)C(=O)O [S-Sulfo-L-cysteine sodium salt],-0.101
16,CSc1ccc2c(c1)C(N1CCN(C)CC1)Cc1ccccc1S2 (stereo not given) [Methiothepin maleate],-0.425
17,NC(N)=NC(N)=Nc1cccc(Cl)c1 [m-Chlorophenylbiguanide hydrochloride],0.136
18,N=C(N)SCCc1c[nH]cn1 [Imetit dihydrobromide],0.595
19,"O=C(O)c1cc(=O)c2c(Cl)cc(Cl)cc2[nH]1 [5,7-Dichlorokynurenic acid]",-0.0706
20,COc1cc(C(=O)OCCCN2CCCN(CCCOC(=O)c3cc(OC)c(OC)c(OC)c3)CC2)cc(OC)c1OC [Dilazep],0.175
